Measurements reported in PubChem BioAssay (EPA / NIEHS).
“And” between values parts separate entries of the source, which are not always exact repeats. Equal values may be shown once. Inconclusive results are not listed. The source holds several records for some structures; these can differ, active in one and inactive in another. The source made the active and inactive calls. The calls were made as follows: active = hit-call score of the fitted dose curve at least 0.9, where 1 is the maximum; inconclusive = response in the unintended direction; inactive = score below 0.9.

Legend:
[1] = ATG_XTT_Cytotoxicity: Cytotoxicity Assessment in the Attagene TRANS-FACTORIAL HepG2 Assay (AID 2283584);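 as to AC50: XTT signal for cell number as viability in transfected HepG2 cells; cells exposed to compound for 24 h before reading; active means loss of viability signal versus DMSO baseline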
Procedure, shortened: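 Transfect HepG2 with GAL4-UAS reporter units, dose compound, incubate 24 h, then measure viable cell number by XTT. Fit concentration response against DMSO baseline.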

[2] = TOX21_p53_BLA_p2_viability: Viability Assessment in the Tox21 HCT-116 p53 Agonism Beta-lactamase Assay, Phase 2 (AID 2283591);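 also: compound exposure lasted 16 h at 37 °C; actives lower the ATP signal meaning cytotoxicity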
Procedure, shortened: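 Cytotoxicity readout: CellTiter-Glo ATP luminescence, 30 min at room temperature, after the beta-lactamase read. Cells were HCT116 exposed 16 h at 37C to compounds pin-transferred at 217-fold dilution from DMSO stocks.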

[3] = biological target: Cellular tumor antigen p53 (Homo sapiens) (UniProt P04637); assay: TOX21_p53_BLA_p2_ratio: Tox21 HCT-116 p53 Agonism Beta-lactamase Assay, Ratio, Phase 2 (AID 2283592)
Sequence of Cellular tumor antigen p53 (Homo sapiens) (P04637 whole entry, looked up): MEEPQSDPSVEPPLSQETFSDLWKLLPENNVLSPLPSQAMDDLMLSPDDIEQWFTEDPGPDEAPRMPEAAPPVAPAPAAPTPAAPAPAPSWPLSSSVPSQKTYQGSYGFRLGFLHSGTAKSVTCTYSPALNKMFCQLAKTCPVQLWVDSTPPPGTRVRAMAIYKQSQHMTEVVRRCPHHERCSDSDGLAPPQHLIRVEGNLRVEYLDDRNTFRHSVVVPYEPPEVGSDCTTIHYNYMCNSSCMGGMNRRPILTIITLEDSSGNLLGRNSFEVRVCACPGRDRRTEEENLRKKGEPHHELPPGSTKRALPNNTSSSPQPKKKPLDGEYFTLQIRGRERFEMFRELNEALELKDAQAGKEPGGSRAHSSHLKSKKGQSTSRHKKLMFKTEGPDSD
Procedure, shortened: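 Cleaved-to-uncleaved substrate ratio (460 vs 530 nm) measured in HCT116 cells with an inducible beta-lactamase reporter linked to p53 activity. Compounds incubated 16 h at 37C before 2 h room-temperature CCF4-AM loading.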

[4] = TOX21_p53_BLA_p3_viability: Viability Assessment in the Tox21 HCT-116 p53 Agonism Beta-lactamase Assay, Phase 3 (AID 2283593);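 also: cells exposed to compound for 16 h before reading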
Procedure, shortened: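 Cellular ATP was quantified by CellTiter-Glo luminescence, read after 30 min at room temperature. Beforehand, HCT116 cells (4000/well) received compound 5 h post-seeding, 217-fold diluted from DMSO, then incubated 16 h at 37C.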

[5] = biological target: Cellular tumor antigen p53 (Homo sapiens) (UniProt P04637); assay: TOX21_p53_BLA_p3_ratio: Tox21 HCT-116 p53 Agonism Beta-lactamase Assay, Ratio, Phase 3 (AID 2283596)
Procedure, shortened: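 Cells were seeded at 4000/well, rested 5 h at 37C, then dosed with DMSO compound solutions (217-fold dilution) for 16 h. CCF4-AM substrate was loaded for 2 h at room temperature, and the 460/530 nm emission ratio was fitted for gain of signal versus DMSO.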

[6] = TOX21_p53_BLA_p4_viability: Viability Assessment in the Tox21 HCT-116 p53 Agonism Beta-lactamase Assay, Phase 4 (AID 2283597);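 also: hits lower the luminescence signal meaning cytotoxicity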
Procedure, shortened: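 Viability is taken as cellular ATP: after 16 h compound exposure of HCT116 cells and a 2 h room-temperature CCF4-AM substrate step, CellTiter-Glo reagent is added and luminescence is measured 30 min later.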

[7] = TOX21_p53_BLA_p5_viability: Viability Assessment in the Tox21 HCT-116 p53 Agonism Beta-lactamase Assay, Phase 5 (AID 2283600)
Procedure, shortened: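 Viability is taken from cellular ATP content, measured by luciferase luminescence in the same wells after the beta-lactamase ratio read. Cells are seeded at 4000 per well and exposed to DMSO-dissolved compounds, diluted 217-fold, for 16 h.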

[8] = biological target: Cellular tumor antigen p53 (Homo sapiens) (UniProt P04637); assay: TOX21_p53_BLA_p4_ratio: Tox21 HCT-116 p53 Agonism Beta-lactamase Assay, Ratio, Phase 4 (AID 2283601)
Procedure, shortened: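 Signal is the blue/green (460nm/530nm) ratio of cleaved versus uncleaved CCF4-AM substrate, read after 2 h substrate loading. Cells were HCT116 carrying the p53-responsive beta-lactamase reporter, dosed 16 h at 37C, 5% CO2; CellTiter-Glo measured in parallel.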

[9] = Tanguay_ZF_120hpf_MORT_legacy: (Legacy) Oregon State University Tanguay Lab 120 Hour Post-fertilization zebrafish Assay for Mortality (AID 2283633);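 as to AC50: fitted as increase in binary mortality versus DMSO negative control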
Procedure, shortened: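 Mortality endpoint from a multiplexed whole-embryo zebrafish screen. Dechorionated wild-type embryos received compound at 6 hpf and remained under static exposure at 28C until 120 hpf, with death noted as a present/absent call.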

[10] = Tanguay_ZF_120hpf_YSE_legacy: (Legacy) Oregon State University Tanguay Lab 120 Hour Post-fertilization zebrafish Assay for Yolk Sac Edema (AID 2283634);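 as to AC50: actives raise the incidence of yolk sac edema above the DMSO baseline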
Procedure, shortened: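 Readout: presence or absence of yolk sac edema at 120 hpf, fitted upward against DMSO controls. Exposure ran statically from 6 hpf in dechorionated embryos kept at 28C.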

[11] = Tanguay_ZF_120hpf_AXIS_legacy: (Legacy) Oregon State University Tanguay Lab 120 Hour Post-fertilization zebrafish Assay for Body Axis Malformation (AID 2283635);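 as to AC50: potency for an increased fraction of larvae scored with body axis malformation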
Procedure, shortened: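 Static 6–120 hpf chemical exposure of dechorionated wild-type 5D zebrafish, one per well at 28C; morphology endpoint scored binary at 120 hpf relative to DMSO control.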

[12] = Tanguay_ZF_120hpf_EYE_legacy: (Legacy) Oregon State University Tanguay Lab 120 Hour Post-fertilization zebrafish Assay for Eye Malformation (AID 2283636);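 also: binary presence or absence of eye malformation scored by brightfield in 120 hpf larvae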
Procedure, shortened: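 Binary brightfield scoring of eye defects at 120 hpf after static exposure from 6 hpf of single pronase-dechorionated wild-type embryos (28C, 0.64% DMSO). Non-mortality endpoints omitted where embryos died; fit vs DMSO.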

[13] = Tanguay_ZF_120hpf_SNOU_legacy: (Legacy) Oregon State University Tanguay Lab 120 Hour Post-fertilization zebrafish Assay for Snout Malformation (AID 2283637)
Procedure, shortened: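 Binary snout-malformation call at 120 hpf in wild-type 5D embryos, chorion removed by pronase, under static exposure from 6 hpf at 28C (0.64% DMSO). Embryos dying by 24 or 120 hpf excluded.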

[14] = Tanguay_ZF_120hpf_JAW_legacy: (Legacy) Oregon State University Tanguay Lab 120 Hour Post-fertilization zebrafish Assay for Jaw Malformation (AID 2283638);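 as to AC50: active means more embryos with jaw malformation than DMSO controls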
Procedure, shortened: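 Static waterborne exposure of dechorionated wild-type (Tropical 5D) zebrafish from 6 to 120 hpf at 28C, 0.64% DMSO vehicle; 5uM trimethyltin chloride served as positive control. Jaw morphology recorded as binary at 120 hpf.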

[15] = Tanguay_ZF_120hpf_OTIC_legacy: (Legacy) Oregon State University Tanguay Lab 120 Hour Post-fertilization zebrafish Assay for Otic Vesicle Malformation (AID 2283639)
Procedure, shortened: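 Binary scoring of otic vesicle defects at 120 hpf in zebrafish (Tropical 5D) held under static exposure at 28C, sealed and shaded, with final DMSO 0.64%. Embryos dying by 24 or 120 hpf excluded; fitted positively against DMSO.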

[16] = Tanguay_ZF_120hpf_PE_legacy: (Legacy) Oregon State University Tanguay Lab 120 Hour Post-fertilization zebrafish Assay for Pericardial Edema (AID 2283640);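 as to AC50: potency for increased incidence of pericardial edema versus DMSO baseline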
Procedure, shortened: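 Read-out is the presence or absence of pericardial edema at 120 hpf under brightfield, with gain of signal fitted against DMSO controls. Larvae (5D wild-type) were statically exposed at 28C with 0.64% final DMSO.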

[17] = Tanguay_ZF_120hpf_BRAI_legacy: (Legacy) Oregon State University Tanguay Lab 120 Hour Post-fertilization zebrafish Assay for Brain Malformation (AID 2283641)
Procedure, shortened: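 Brain malformation in Tropical 5D zebrafish was recorded as a binary endpoint after static compound exposure from early development to 120 hpf at 28C. Activity was analysed against DMSO as negative control.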

[18] = Tanguay_ZF_120hpf_SOMI_legacy: (Legacy) Oregon State University Tanguay Lab 120 Hour Post-fertilization zebrafish Assay for Somite Malformation (AID 2283647)
Procedure, shortened: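 5D WT zebrafish; chorion removed 4 hpf; 1 embryo/well from 6 hpf; static exposure to 120 hpf, 28C, 0.64% DMSO final. Endpoint: somite malformation, binary, brightfield. Mortality excluded.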

[19] = biological target: Cellular tumor antigen p53 (Homo sapiens) (UniProt P04637); assay: TOX21_p53_BLA_p5_ratio: Tox21 HCT-116 p53 Agonism Beta-lactamase Assay, Ratio, Phase 5 (AID 2283599)
Procedure, shortened: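 Beta-lactamase reporter ratio (blue 460 nm over green 530 nm, 405 nm excitation) after 2 h CCF4-AM loading, in HCT-116 cells exposed 16 h at 37 C to compounds pinned at 217-fold dilution. Increases relative to DMSO baseline scored.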

[20] = LTEA_HepaRG_LDH_cytotoxicity: Cytotoxicity Assessment in the Life Technologies and Expression Analysis (LTEA) Assay (AID 2283563);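 as to AC50: LDH activity released into spent culture medium as a marker of cell death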
Procedure, shortened: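 Human HepaRG hepatic cells are treated with test chemicals for 48 h at up to 100 uM in 0.5% DMSO. Cytotoxicity is scored from medium LDH against the vehicle control.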

Measured: AC50

CCCCCCCC(=O)OC
not listed: [19] | [20]
inactive: all other assays above

CCOCCOCCO
not listed: [6] | [7] | [20]
inactive: all other assays above

N[C@@H](Cc1c[nH]c2ccccc12)C(=O)O
inactive: [20] | [1] | [9] | [10] | [12] | [14] | [15] | [18]

COc1ccc(OC(F)(F)F)cc1CN[C@H]1CCCN[C@H]1c1ccccc1
active: [20] 73.6 µM | [2] 69.3 µM | [6] 62.1 µM | [8] 82.3 µM | [9] 25 µM
not listed: [1] | [5] | [18]
inactive: all other assays above

Cc1cc(SC2=C(O)C[C@@](CCc3ccc(N)cc3)(C(C)C)OC2=O)c(C(C)(C)C)cc1CO
not listed: [1] | [4] | [8]
inactive: all other assays above

CN(C)CCCN1c2ccccc2Sc2ccc(Cl)cc21
active: [1] 43.2 µM | [2] 73.4 µM | [3] 6.66 µM | [6] 36.8 µM and 73.4 µM | [7] 77.8 µM | [8] 20.6 µM | [9] 16.3 µM
inactive: [3] | [4] | [5] | [19] | [8] | [10] | [11] | [12] | [13] | [14] | [15] | [16] | [17] | [18]

O=C(N[C@@H](c1ccccc1)[C@@H]1CCCCN1)c1cccc(C(F)(F)F)c1Cl
active: [20] 43 µM | [9] 26.6 µM
inactive: [10] | [11] | [12] | [13] | [14] | [15] | [16] | [17] | [18]

CC(C)OC(=O)C(C)(C)Oc1ccc(C(=O)c2ccc(Cl)cc2)cc1
inactive: [20] | [1] | [9] | [12] | [15] | [16]

c1ccc2occc2c1
not listed: [10] | [13] | [20]
inactive: all other assays above

CCCCCCCCCCCCCCOS(=O)(=O)O
active: [2] 74.2 µM | [6] 73.1 µM | [19] 80.7 µM | [7] 68.3 µM | [8] 78.4 µM | [9] 27.8 µM | [10] 10.8 µM | [11] 31.5 µM | [12] 26.1 µM | [13] 24.7 µM | [14] 42.3 µM | [15] 9.8 µM | [16] 27.7 µM | [17] 10.4 µM
inactive: [1] | [3] | [4] | [5] | [18]

Nc1nc(Cl)nc2c1ncn2[C@H]1C[C@H](O)[C@@H](CO)O1
active: [3] 271 nM and 790 nM | [5] 468 nM and 960 nM | [19] 455 nM and 793 nM | [8] 244 nM and 886 nM
not listed: [20]
inactive: all other assays above

CC(C)(O)c1ccc(CNC(=O)c2cccnc2Oc2ccc(F)cc2)cc1
not listed: [1] | [2] | [8] | [19]
inactive: all other assays above

CC(=O)S[C@H](C(=O)N[C@H]1Cc2ccccc2[C@H]2CCC[C@@H](C(=O)O)N2C1=O)C(C)C
not listed: [1] | [2] | [4] | [6] | [7] | [17]
inactive: all other assays above

OCC(CO)n1cnc(-c2ccc(F)cc2)c1-c1ccnc(Oc2ccccc2)n1
not listed: [1] | [5] | [8] | [12]
inactive: all other assays above

C/C=C/C=C/C(=O)O
inactive: [20] | [1] | [9] | [11] | [12] | [13] | [14] | [16] | [17] | [18]

CS(=O)(=O)c1ccc([C@@H](C[C@H]2CCC(=O)C2)C(=O)Nc2cnccn2)cc1Cl
not listed: [3] | [6] | [17] | [19] | [20]
inactive: all other assays above

CCCC(=O)O
inactive: [20] | [9] | [10] | [11] | [12] | [13] | [16] | [17] | [18]
